Compound activity: PubChem BioAssay, National Center for Advancing Translational Sciences (NCATS)
BLM inh-1: inhibitors of human Bloom syndrome helicase BLM; Potency, µM (top dose mostly 56.1 µM), inactives show top-dose activity change, negative = inhibition, hits mostly inhibitors; recombinant BLM DNA unwinding, fluorescence dequenching; P54132; 350,000 tested, 0.2% active;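 further: plate controls were vehicle for no effect and no enzyme for full effect; nearly all actives have a fitted effect of over 35% in size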
APE1 inh-1: blocks human APE1 abasic DNA cleavage; P27695; recombinant APE1, TAMRA/BHQ-2 abasic DNA cleavage fluorescence; Potency, µM (top dose mostly 65.8 µM), for inactives: at the top dose activity change, negative = inhibition, most hits filed as inhibitors; 350,000 tested, 0.35% active; AID 2517;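 further: plate controls were vehicle for no effect and reference inhibitor for full effect; nearly all actives have a fitted effect of over 55% in size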
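Compound pre-exposure to 0.75 nM APE1, 15 min at ambient temperature. Reaction initiated with 50 nM TAMRA/BHQ-2 THF substrate, read immediately in kinetic mode, 525 nm excitation, 598 nm emission.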
FEN1 inh: inhibitors of human flap endonuclease 1; Potency, µM (top dose mostly 114 µM), for the others: at the highest dose activity change, negative = inhibition, usual class: inhibitors; 390,000 tested, 0.35% active; Recombinant FEN1 flap cleavage, fluorescence, 15 min; P39748; further: nearly all actives have a fitted effect of over 65% in size
Target sequence (P39748 whole entry, looked up): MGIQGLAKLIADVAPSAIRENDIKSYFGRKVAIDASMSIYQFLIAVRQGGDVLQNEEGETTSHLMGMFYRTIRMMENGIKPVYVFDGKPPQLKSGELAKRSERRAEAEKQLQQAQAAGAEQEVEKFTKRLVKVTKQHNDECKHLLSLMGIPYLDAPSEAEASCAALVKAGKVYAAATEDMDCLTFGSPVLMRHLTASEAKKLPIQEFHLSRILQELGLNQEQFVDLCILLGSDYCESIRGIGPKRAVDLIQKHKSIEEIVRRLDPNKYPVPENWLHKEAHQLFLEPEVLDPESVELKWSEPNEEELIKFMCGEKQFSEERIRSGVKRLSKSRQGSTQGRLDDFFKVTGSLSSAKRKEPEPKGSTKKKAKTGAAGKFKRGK
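FEN1 at 10 nM, compound pretreatment for 15 min (room temperature), 50 nM final substrate to initiate; endpoint reads at 0 and 15 min; DMSO-only plates used as vehicle background.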
TDP1 block: inhibitors of human tyrosyl-DNA phosphodiesterase TDP1. Potency, µM (highest dose often 130 µM), for the others: at the top dose activity change, negative = inhibition, most hits filed as inhibitors. Q9NUW8. recombinant TDP1, AlphaScreen DNA substrate cleavage. 350,000 tested, 0.28% active; further: nearly all actives have a fitted effect of over 40% in size
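Recombinant human Tdp1 (E. coli-expressed, 1 nM final) preincubated with compounds 15 min at room temperature, then 5'-biotin/3'-phosphotyrosine-FITC DNA substrate (15 nM final) added for 5 min. AlphaScreen beads (10 ug/ml final) added 10 min; cleavage lowers signal.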
RECQ1 inh-1: inhibitors of human RECQ1 DNA helicase | P46063 | RECQ1 DNA unwinding, red fluorescence kinetic read | Potency, µM (titrated, usually from 57.3 µM), for inactives: top-dose activity, negative = inhibition, usual class: inhibitors | 240,000 tested, 0.54% active | AID 2549;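 further: plate controls were vehicle for no effect and no enzyme for full effect; nearly all actives have a fitted effect of over 30% in size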
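RECQ1T1 50 nM; forked duplex (20 bp + 30-nt ss tails) 200 nM, ATP 2 mM final; pH 8.0, 2 mM MgCl2, 2.5 ug/ml poly(dI-dC); 15 min compound preincubation; discontinuous kinetic read over 2 h at RT.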
DNA dye displace: displaces fluorescent dye from DNA, flagging APE1 artifacts. shares compounds with APE1 inh-1. DNA fluorescent dye displacement counterscreen, fluorescence. Potency, µM (doses to about 28.5 µM), for inactives: top-dose activity change, negative = inhibition, actives largely listed as inhibitors. 480 tested, 7% active. AID 2564;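 further: loss of thiazole orange fluorescence as the dye is displaced from duplex DNA; 0% = ThO with dsDNA and no compound and -100% = ThO without dsDNA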
Endo IV inh: Endo IV (E. coli) inhibition counter-screen | shares compounds with APE1 inh-1 | E. coli Endo IV, fluorogenic AP-site DNA cleavage | Potency, µM (top dose mostly 27.1 µM), for inactives: at the top dose activity change, negative = inhibition, actives largely listed as inhibitors | 560 tested, 4% active | AID 2565;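 further: plate controls were uninhibited enzyme wells for no effect and no enzyme buffer wells for full effect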
APE1 inh-2: APE1 (human) endonuclease inhibition, confirmation; 750 tested, 44% active; shares compounds with APE1 inh-1; purified APE1, fluorogenic abasic-site DNA cleavage; Potency, µM (series often up to 57.1 µM), for inactives: at the top dose activity change, negative = inhibition, actives largely listed as inhibitors; further: nearly all actives have a fitted effect of over 30% in size
APE1 FP: APE1 (human) DNA binding inhibition, fluorescence polarization; shares compounds with APE1 inh-1; APE1 binding to TAMRA-labelled double-stranded DNA, fluorescence polarization displacement; Potency, µM (titrated, usually from 28.5 µM), for inactives: top-dose activity, negative = inhibition, actives largely listed as inhibitors; 480 tested, 7% active; AID 2573
BLM inh-2: BLM (human) helicase inhibition, confirmation; BLM DNA unwinding, fluorescence quenching, biochemical; Potency, µM, inactives show max response, negative = inhibition, usual class: inhibitors; shares compounds with BLM inh-1; 220 tested, 40% active; AID 2585;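 further: strand separation dequenches TAMRA so unwinding raises red fluorescence; series mostly up to about 69 µM; nearly all actives have a fitted effect of over 45% in size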
RECQ1 inh conf: confirmation of human RECQ1 helicase inhibitors; shares compounds with RECQ1 inh-1; RECQ1 helicase DNA unwinding, fluorescence; Potency, µM (top dose mostly 229 µM), for the others: at the highest dose activity change, negative = inhibition, usual class: inhibitors; 610 tested, 28% active; AID 2708; further: nearly all actives have a fitted effect of over 45% in size
RECQ1 ADP FP: counter-screen for RECQ1 inhibitors: ADP displacement | Potency, µM (doses to about 228 µM), for the others: top-dose activity change, negative = inhibition, hits mostly inhibitors | ADP fluorescence polarization displacement counterscreen | shares compounds with RECQ1 inh-1 | AID 2711 | 530 tested, 27% active; further: nearly all actives have a fitted effect of over 45% in size
RECQ1 inh-2: RECQ1 helicase inhibition confirmed, round 2; Potency, µM (series often up to 119 µM), for the others: top-dose activity, negative = inhibition, usual class: inhibitors; shares compounds with RECQ1 inh-1; recombinant RECQ1 DNA unwinding, red fluorescence; 1,100 tested, 15% active; AID 504841; further: nearly all actives have a fitted effect of over 50% in size
The depositor's hits bear a star; i = inactive; ? = inconclusive; . = no result given; [ ] = another dose, or the depositor's remark. Rows were chosen to be rich in hits. Some 0.92% of all compounds tested hit in one or more screens of this group. The call rests on the fitted dose curve; in most records, active means well fitted curve in the direction sought with a large enough effect; inconclusive means small, poorly fitted or top-dose-only effect, or another doubt; inactive means no such curve, though single readings can be large; an effect the other way counts as inactive or inconclusive. Unless noted, on the % scale 0 is the no-effect control and ±100 the full control effect; potency means the concentration at half of the fitted maximal effect.

SMILES | BLM inh-1 | APE1 inh-1 | FEN1 inh | TDP1 block | RECQ1 inh-1 | DNA dye displace | Endo IV inh | APE1 inh-2 | APE1 FP | RECQ1 inh-2 | others
COc1ccc2cc(-c3[nH]ncc3CN3CCCN(c4ccccc4)CC3)ccc2c1 | -6% | -7% | 2% | 8% | ? | . | . | . | . | -23%
Cc1ccc2oc(=O)n(CC(=O)OC(C)C)c2c1 | 3% | ? | 3% | 0% | -8% | -11% | -4% | -8%[24.4 µM] | ? | .
CC(=O)OCCNc1nc(-c2ccccc2)nc2ccccc12 | 1% | 10% | 14% | 0% | ? | . | . | . | . | -9%
CSc1nc(NCCOCCO)c2sc3nc(-c4ccco4)c4c(c3c2n1)CCC4 | 25µM* | 32µM* | 2% | 35µM* | 25µM* | 13µM* | -10% | 13µM* | -7% | ? | BLM inh-2=?
COc1ccc(/C=C/c2ccccn2)cc1 | . | . | -1% | . | . | . | . | . | . | .
O=C(c1cc(C(=O)c2ccco2)cc(C(=O)c2ccco2)c1)c1ccco1 | -19% | 32µM* | 9% | ? | 35µM* | -7% | 27% | ? | -5% | -55%
O=C(O)c1ccc2c(c1)C(=O)N(CCc1ccc(O)cc1)C2=O | 4% | 10% | . | 6% | 1% | . | . | . | . | .
CCOC(=O)c1cc(-c2ccc(N3CCOCC3)cc2)nn1-c1ccccc1C(=O)O | -25% | 2.5µM* | -5% | 1.6µM* | 11µM* | 3% | ? | ? | ? | ? | RECQ1 inh conf=45µM*;RECQ1 ADP FP=36%[91.9 µM]
N=C1/C(=C\c2ccc(SCc3ccco3)o2)C(=O)N=C2SC=NN12 | -6% | 3.2µM* | ? | ? | 8.9µM* | 15% | 10% | ? | 4% | ?
Cn1c(SCC(=O)N/N=C/C=C/c2ccco2)nc2ccccc21 | 1% | 10µM* | ? | ? | 18µM* | ? | -8% | ? | 0% | . | RECQ1 inh conf=?
N#C/C(=C/c1cccn1-c1cccc(C(=O)O)c1)c1ccc(Cl)cc1 | -25% | 11µM* | 7% | . | ? | ? | -6% | 5µM* | 1% | 45µM*
COc1ccc(C2=Nn3c(nnc3-c3ccccc3OC)SC2)cc1 | . | . | . | 0% | . | . | . | . | . | .
